# Laboratory results reported in PubChem BioAssay (NCI).
# This is part of a sample that, as a whole, favours compounds with a hit. Of some 79,000 tested, about 15% had one in any assay. Activity calls are given as the source filed them. No stated cut-off is given here; in the data, active means growth inhibition above about 70%; inactive means the rest.
# Test: NCI Yeast Anticancer Drug Screen. Data for the sgs1 mgt1 strain (AID 161);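 further: 0% = growth of cultures given vehicle only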
# Details: S. cerevisiae sgs1 mgt1 strain, at 5.0 µM (retest, dose inferred, filed as 0.5), stronger effect = higher value
# Outline: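 Test agents were incubated with a DNA-repair-mutant yeast strain. Growth was then read and compared against vehicle-treated controls.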
row,SMILES,growth inhibition
1,CC12C=CC(=O)C=C1CCC1C3CCC(O)(C(=O)CO)C3(C)CC(O)C12F (configuration not stated),3% (inactive)
2,O=Cc1ccc2c(c1)CC1(C2)Cc2ccc3c(c2C1)CCC3 (configuration not stated),14% (inactive)
3,C[N+](C)(C)CC(=O)N/N=C(\C(=O)NC1=C(Cl)C(=O)c2ccccc2C1=O)C(C#N)c1nc(-c2ccc([N+](=O)[O-])cc2)cs1 (configuration not stated),11% (inactive)
4,NC(=O)CC1CCC(c2ccccc2)CC1 (configuration not stated),-1% (inactive)
5,O=C(CC(C[N+](=O)[O-])c1ccc2c(c1)OCO2)c1ccccc1 (configuration not stated),-1% (inactive)
6,CC(=O)OCCCCCCCCCCCCCCO,-4% (inactive)
7,CCOC(=O)c1sc(N/N=C2\NC(=O)/C(=C/c3ccc([N+](=O)[O-])cc3)S2)nc1C,12% (inactive)
8,O=C1OC(c2ccc3c(c2)OCO3)Sc2ccccc21 (configuration not stated),1% (inactive)

# Same assay, conditions: S. cerevisiae sgs1 mgt1 strain, at 50.0 µM (retest, dose inferred, filed as 5.0), stronger effect = higher value
row,SMILES,growth inhibition
1,Oc1ccc2oc3ccccc3c2c1,82% (active)
2,O=C(O)Cc1cc(I)c(Oc2ccc(O)c(I)c2)c(I)c1,93% (active)
3,O=C(O)/C(=C\c1ccc(Cl)cc1)c1ccc(C(F)(F)F)cc1[N+](=O)[O-],91% (active)
4,Fc1ccc(NC(=S)SCc2ccccc2)cc1,19% (inactive)
5,CN(C)c1ccccc1CC(c1c[nH]c2ccccc12)c1c[nH]c2ccccc12,91% (active)
6,O=C(c1ccccc1)N1CCN(c2cccc(Cl)c2)CC1,8% (inactive)
7,[C-]#[N+]C(C)(c1ccccc1)c1ccccc1,79% (active)
8,Nc1ccccc1[S][Sn]([c]1ccccc1)([c]1ccccc1)[c]1ccccc1,99% (active)
9,O=C1C(Cl)=C(Cl)C(=O)c2cc(Cl)c(Cl)cc21,99% (active)
10,CCCCCCCNC1CCCc2cc(OC)ccc21 (configuration not stated),64% (inactive)
11,NCCc1ccc2oc3cc(=O)c4ccccc4c-3nc2c1,46% (inactive)
12,C/C=C/c1cc2c(cc1O)CC[C@@H]1[C@@H]2CC[C@]2(C)[C@@H](O)CC[C@@H]12,97% (active)
13,c1ccc(SSc2ccccn2)nc1,99% (active)
14,COC1=C2C[C@@H](C)C[C@@H](OC)[C@@H](O)[C@H](C)/C=C(\C)[C@@H](OC(N)=O)[C@H](OC)/C=C\C=C(/C)C(=O)NC(=CC1=O)C2=O,92% (active)
15,NCc1ccccc1-c1c2nc(c(-c3ccccc3CN)c3ccc([nH]3)c(-c3ccccc3CN)c3nc(c(-c4ccccc4CN)c4ccc1[nH]4)C=C3)C=C2,82% (active)
16,Cc1cc(C)n2nc(N)c(C#N)c2c1C#N,8% (inactive)
17,CC(=O)OCC1OC(n2c(O)c(N=NC(N)=S)c3ccc([N+](=O)[O-])cc32)C(OC(C)=O)C1OC(C)=O (configuration not stated),72% (active)
18,CC1(c2cccs2)C(C#N)(C#N)C1(C#N)C#N,39% (inactive)
19,O=C1C=CC(=O)N1C12CC3CC(CC(C3)C1)C2,99% (active)
20,C(=C/c1cnnc2ccccc12)/c1ccccn1,44% (inactive)

row,SMILES,growth inhibition
1,COc1ccc2c(c1)C1(C)CCCC(C)(C(=O)O)C1CC2 (configuration not stated),99% (active)
2,CCN(CC)c1ccc(N=Nc2ccc(Br)cn2)c(O)c1,79% (active)
3,O=[N+]([O-])c1cc(NC(=S)SCc2ccccc2)ccc1Cl,99% (active)
4,C(=C/c1ccnc2ccccc12)/c1cccs1,91% (active)
5,O=P1(O)c2ccccc2CS(=O)(=O)Cc2ccccc21,53% (inactive)
6,CN1C(Cl)=NS(=O)(=O)c2ccccc21,18% (inactive)
7,O=C1C=CC(=O)N1c1ccc(Cl)cc1,100% (active)
8,CC(C)CC(C(=O)SCC(C)N1CCCC1)c1ccccc1 (configuration not stated),56% (inactive)
9,CC(C)OC(=O)c1ccc(CCC2=CC(=O)C=CC2=O)cc1,94% (active)
10,Cc1ccnc2[nH]c3ccccc3c(=O)c12,96% (active)
11,COc1cc(/C=C/C(=O)c2ccc(O)c(OC)c2)ccc1O,26% (inactive)
12,CC12C=CC(=O)C=C1CCC1C3CCC(O)(C(=O)CO)C3(C)CC(O)C12F (configuration not stated),54% (inactive)
13,O=Cc1ccc2c(c1)CC1(C2)Cc2ccc3c(c2C1)CCC3 (configuration not stated),81% (active)
14,C[N+](C)(C)CC(=O)N/N=C(\C(=O)NC1=C(Cl)C(=O)c2ccccc2C1=O)C(C#N)c1nc(-c2ccc([N+](=O)[O-])cc2)cs1 (configuration not stated),97% (active)
15,NC(=O)CC1CCC(c2ccccc2)CC1 (configuration not stated),-14% (inactive)
16,O=C(CC(C[N+](=O)[O-])c1ccc2c(c1)OCO2)c1ccccc1 (configuration not stated),-50% (inactive)
17,CC(=O)OCCCCCCCCCCCCCCO,99% (active)
18,CCOC(=O)c1sc(N/N=C2\NC(=O)/C(=C/c3ccc([N+](=O)[O-])cc3)S2)nc1C,92% (active)
19,O=C1OC(c2ccc3c(c2)OCO3)Sc2ccccc21 (configuration not stated),10% (inactive)
